An excerpt weighted towards active compounds, which were near 6.8% of everything screened.
NS3h inh CB – hepatitis C NS3 helicase inhibition, primary screen | NS3h Cy5-dT15 DNA binding, fluorescence polarization | inhibition, % at 100 µM | 1.6% of 16,000 active;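 active = inhibition above the average over every tested compound plus 3 SD, cut at about 40% in these data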
Cy5 interf NS3h – enhances or quenches Cy5 fluorescence in NS3h assay; 6% of 16,000 active; fluorescence interference ratio at 100 µM; AID 720488; Cy5-dT15 DNA with NS3h, fluorescence interference; actives lie on both sides; signal over control mean, under 1 quenches;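 active = compound fluorescence over control fluorescence at most 0.8, a quencher, or at least a set upper limit, an enhancer; inactive = ratio between 0.8 and the set upper limit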
An asterisk follows results filed as active.

SMILES | NS3h inh CB | Cy5 interf NS3h
O=C(NCC1CCCO1)c1cc2nc(-c3ccccc3)cc(-c3ccccc3)n2n1 (stereo not given) | 16.1 | 0.62*
COc1cc(C(=O)N2CCN(C(=O)c3cccs3)CC2)cc(OC)c1OC | -3.6 | 1.06
O=C(Nc1ccc(-c2cn3ccccc3n2)cc1)c1cccc(Br)c1 | -33.4 | 0.943
COc1ccc([N+](=O)[O-])cc1-c1ccc(/C=C2\C(=O)NC(=O)N(c3ccc(Cl)cc3)C2=O)o1 | 20.4 | 1.09
O=C(Oc1nn(-c2ccccc2)cc1C(=O)c1ccccc1)c1ccccc1 | 12.5 | 0.965
Cc1cc2c(cc1Br)NC(=O)C2=O | 15.0 | 0.76*
O=C(COc1cccc2ccccc12)NCc1cccnc1 | 16.8 | 0.739*
O=C1NC(=O)N(c2ccc(Cl)cc2)C(=O)/C1=C\c1ccc(-c2ccccc2[N+](=O)[O-])o1 | 1.3 | 1.02
C/C(=N/N=C(\C)c1cccs1)C1C(=O)c2ccccc2C1=O | 4.1 | 1.04
COC(=O)c1c(C)oc2ccc(OCc3c(F)cccc3Cl)cc12 | 10.2 | 0.907
COc1cc(C=C2C(=O)NC(=O)NC2=O)ccc1OCCOc1ccc(C)cc1 | -2.8 | 0.882
O=C(Nc1cccc(C(=O)c2ccccc2)c1)c1ccc(Cl)cc1 | 13.0 | 0.944
COCCNC(=O)c1cc2nc(-c3ccccc3)cc(-c3ccccc3)n2n1 | 17.8 | 0.944
NC(=O)NC(Cc1c[nH]c2ccccc12)C(=O)O (stereo not given) | 0.0 | 0.988
Cc1ccc(NC(=O)CS(=O)(=O)c2ccccc2)cc1 | 3.2 | 0.907
O=[N+]([O-])c1ccc2c(c1)ONC(c1ccc(Cl)cc1)=N2 | 22.2 | 0.669*
O=C1CC(N2CCN(Cc3ccccc3)CC2)C(=O)N1c1ccc(Cl)c(Cl)c1 (stereo not given) | 6.2 | 0.903
CC(=O)c1ccc(NC(=O)c2sc3ccccc3c2Cl)cc1 | 5.4 | 1
O=[N+]([O-])c1ccc(CSc2nnc(-c3cccc(F)c3)n2-c2ccccc2)cc1 | 3.8 | 0.793*
Cc1nc(-c2ccccc2)c2c(=O)cc[nH]c2n1 | -1.3 | 1.01
COc1ccc(CCN2C(=O)/C(=C\c3c(F)cccc3Cl)SC2=S)cc1OC | 2.4 | 1.03
COCCCNC(=O)CN(c1cccc([N+](=O)[O-])c1)S(=O)(=O)c1ccccc1 | 14.1 | 0.726*
Nc1ccc(S(=O)(=O)N2CCCCCC2)cc1 | 1.7 | 0.745*
COC(=O)c1c(C)oc2ccc(OCc3ccccc3F)cc12 | 12.9 | 0.858
O=C(/C=C\Nc1ccccc1[N+](=O)[O-])c1ccc2c(c1)OCO2 | 47.6* | 0.637*
SMILES | NS3h inh CB | Cy5 interf NS3h
O=C(Nc1cccc(Cl)c1)c1cc2nc(-c3ccc4c(c3)OCO4)cc(C(F)(F)F)n2n1 | -9.9 | 0.666*
O=C(Nc1ccccc1)Nc1nnc(C23CC4CC(CC(C4)C2)C3)s1 | 13.0 | 0.919
CC(=O)Nc1ccc(NC(=S)NC(NC(=O)c2ccc(C)cc2)C(Cl)(Cl)Cl)cc1 (stereo not given) | 5.9 | 0.672*
CCCNC(=O)c1c(NC(=O)c2ccccc2F)sc2c1CCC(C)C2 (stereo not given) | 7.1 | 0.931
CC(=O)Nc1ccc(Oc2ccccc2)cc1 | 10.2 | 0.833
CCOc1ccccc1NC(=O)CN(c1cccc(C(F)(F)F)c1)S(C)(=O)=O | 10.9 | 0.934
COc1ccc(-n2c(C)nc3ncnc(-c4ccccc4)c32)cc1 | -1.7 | 0.927
CC(C)(C)c1ccc(OCC(=O)Nc2cccc(C(=O)Nc3nccs3)c2)cc1 | -5.5 | 0.797*
O=C(O)C(C(=O)O)C1c2ccccc2Oc2ccccc21 | 11.8 | 1
CC(C)CCNC(=O)c1ccccc1[N+](=O)[O-] | -1.8 | 1.04
CSc1ccc(S(=O)(=O)N(CC(=O)Nc2cccc(C)c2)c2ccc(C)cc2)cc1 | 22.2 | 0.7*
O=C(CSc1nc2ccccc2o1)c1ccc(-c2ccccc2)cc1 | 2.2 | 0.628*
CCN1C(=O)/C(=C\c2ccc(O)c(OC)c2)SC1=S | 3.8 | 0.954
Cc1ccc(C=C2C(=O)N(C)C(=S)N(c3ccccc3)C2=O)s1 | 19.9 | 1.33*
Cc1ccc(C(=O)NC(NC(=S)Nc2cccc3ccccc23)C(Cl)(Cl)Cl)cc1 (stereo not given) | 5.0 | 0.712*
CCOC(=O)c1c(NC(=O)COc2c(C)cc(C)cc2C)sc(C(=O)Nc2ccccc2)c1C | 3.2 | 0.963
CCOC(=O)C1=C(N)Oc2ccc3ccccc3c2C1c1ccc2c(c1)OCO2 (stereo not given) | 4.5 | 0.919
O=C(N/N=C\c1ccc[nH]1)c1ccccc1[N+](=O)[O-] | 15.0 | 0.67*
Cc1ccc(NC(=O)c2ccco2)cc1NC(=O)c1ccccc1 | 8.7 | 0.78*
O=C(Nc1ccc2c(c1)OCCO2)c1ccccc1Br | -2.8 | 0.913
O=C(CSCC(=O)Nc1ccccc1)NCc1ccccc1 | 6.9 | 1.13
Cc1c(OCC(=O)c2ccc(Cl)cc2)ccc2c3c(c(=O)oc12)CCC3 | -3.4 | 1.07
COc1cccc(NC(=O)/C(=C/c2ccccc2)c2ccccc2)c1 | 14.4 | 1.01
Cc1ccc(NC(=O)c2ccccc2N(Cc2ccccc2)S(C)(=O)=O)cc1Cl | 14.0 | 0.919
COc1ccc(OC)c(CN2CCN(Cc3cccc(Br)c3)CC2)c1 | -6.0 | 1.06
SMILES | NS3h inh CB | Cy5 interf NS3h
CC(=O)c1ccc(NC(=S)NC(NC(=O)c2ccc(C)cc2)C(Cl)(Cl)Cl)cc1 (stereo not given) | -8.2 | 0.987
CCN(CC)c1ccc(/C=C2\C(=O)NC(=O)N(c3ccccc3OC)C2=O)cc1 | 4.3 | 1.05
CCOC(=O)C1=C(C)N=c2s/c(=C/c3ccc(I)o3)c(=O)n2C1c1ccccc1OC (stereo not given) | 13.2 | 0.727*
CCCNC(=O)c1cc(OC)c(OC)cc1[N+](=O)[O-] | 10.5 | 0.787*
O=C(NC1C2CC3CC(C2)CC1C3)c1ccc(Cl)cc1Cl (stereo not given) | 7.4 | 1.04
Cc1cc(C)c(NS(=O)(=O)c2ccc(Cl)c([N+](=O)[O-])c2)c(C)c1 | 18.9 | 0.981
CN(C)c1ccc(C(=O)N2CCN(c3ccc(F)cc3)CC2)cc1 | 8.7 | 0.75*
O=[N+]([O-])c1ccc(N2CCNCC2)cc1Sc1cccc2cccnc12 | 1.5 | 0.75*
O=C1NC2=Nc3ccccc3NC(c3ccccc3)=C2C(c2ccc(N3CCOCC3)cc2)N1 (stereo not given) | 0.0 | 1.06
O=C(COc1cccc2ccccc12)NCc1ccccn1 | 0.6 | 0.914
O=C(/C=C/c1cccc([N+](=O)[O-])c1)Nc1ccc2oc(-c3ccccc3F)nc2c1 | -4.4 | 0.775*
Cc1oc2c(CN3CCC(C)CC3)c(O)ccc2c(=O)c1-c1nc2ccccc2s1 | 8.8 | 0.949
CCOc1ccc(/C=C2\N=C(c3ccccc3F)OC2=O)cc1 | 52.6* | 1.01
Cc1cccc(NC(=O)CC(c2ccccc2)c2ccccc2)n1 | 9.4 | 0.969
Cc1ccc(OCC2CNC(=O)O2)cc1 (stereo not given) | 0.3 | 0.995
CC(C)CNC(=O)CN(c1ccccc1)S(=O)(=O)c1ccccc1[N+](=O)[O-] | 19.5 | 0.689*
O=C1C2CCCCC2C(=O)N1c1nc2ccccc2s1 (stereo not given) | -6.5 | 0.845
Cc1ccc(NC(=O)c2ccc(Oc3ccc([N+](=O)[O-])cc3)cc2)cc1C | 5.0 | 0.947
CN(C)/C=C/C=C1\CC(=O)N(c2ccccc2)C1=O | 7.8 | 0.889
Cc1ccc(CSc2nnc(-c3cccc(F)c3)n2-c2ccccc2)cc1 | 4.1 | 0.885
COCCOC(=O)c1c(C)oc2ccc(OCc3cccc(Cl)c3)cc12 | 8.8 | 0.793*
CC(=O)c1ccc(NC(=S)NC(NC(=O)c2ccc(Cl)cc2Cl)C(Cl)(Cl)Cl)cc1 (stereo not given) | 0.4 | 1.01

From PubChem BioAssay
